{
  "source": "PubChem BioAssay (NCATS)",
  "note": "Records with an inconclusive call do not appear. Calls of active or inactive are those of the source. The call rests on the fitted dose curve; in most records, active means well fitted inhibition curve with a large enough effect; inconclusive means small, poorly fitted or top-dose-only effect; inactive means flat fitted curve, though single readings scatter.",
  "data": [
    {"tested_on": "CP203", "experiment": "qHTS profiling for inhibitors of Plasmodium falciparum proliferation (AID 504749); further: nearly all actives have a fitted effect of over 60% in size; further: potency means the concentration at half of the fitted maximal effect;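 on activity, negative = inhibition: 0% = DMSO vehicle and full inhibition = artemisinin control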", "conditions": "P. falciparum in erythrocytes, SYBR Green DNA, 72 h; series mostly up to 28.7 µM; activity, negative = inhibition: at the top concentration", "source_text": "NIH National Institute of Allergy and Infectious Diseases [NIAID] NIH Chemical Genomics Center [NCGC] MLPCN Grant: None Assay Provider: Xinzhuan Su, NIAID NCGC Assay Overview: Plasmodium falciparum is a virulent malarial parasite that kills 1-2 million people worldwide each year. Transmitted by mosquitoes, the sporozoite form of the parasite enters the blood stream to infect hepatocytes, where they become merozoites that infect red blood cells (erythrocytes). Within erythrocytes, merozoites begin a […] cycle of growth and division, after which the parasite is released to infect new red blood cells. Gametocytes, which form within erythrocytes as well, circulate in the bloodstream and are ingested by the mosquito, thereby completing the life cycle. To profile malarial isolates for differential chemical responses and to identify inhibitors of malarial growth, an assay that measures P. falciparum growth and replication within erythrocytes was employed. This assay uses a DNA binding fluorescent dye (SYBR Green) to detect parasite DNA following cell lysis. Because mature erythrocytes lack DNA, only Plasmodium-derived DNA is detected.\nNCGC Assay Protocol Summary: The SYBR Green viability assay was adapted from a method described previously (Plouffe et al., 2008). For screening 3 ul culture medium was dispensed into 1536 well black clear bottom plates (Aurora Biotechnologies) using a Multidrop Combi (Thermo Fisher Scientific Inc.), 23 nL compounds in DMSO were added by a pin tool (Kalypsys), and 5 ul of erythrocytes infected with P. falciparum (0.3% parasitemia, 2.5% hematocrit final concentration) were added. The plates were incubated at 37 C in a humidified incubator in 5% CO2 for 72 h, and 2 ul lysis buffer (20 mM Tris HCl, 10 mM EDTA, 0.16% saponin, 1.6% triton X, 10X SYBR Green I supplied as 10,000X […] by Invitrogen) was added to each well. The plates were mixed for 25 sec with gentle shaking and incubated overnight at room temperature in the dark. The following morning, fluorescence intensity at 485(14) nm excitation and 535(25) nm emission wavelengths was measured on an EnVision (Perkin Elmer) plate reader. Plate reads were normalized relative to the control inhibitor (0.29 uM artemisinin) and vehicle (DMSO) wells present on each plate and then corrected by an algorithm using vehicle-only control plates at the beginning and end of the compound plate stack.", "values": [
      {"compound": "CCCCCCCCCC(CC)c1ccc(S(=O)(=O)O)cc1", "note": "(configuration not stated)", "activity, negative = inhibition": "-2.06% (inactive)"},
      {"compound": "NC(=O)CN1CC(O)CC1=O", "note": "(configuration not stated)", "activity, negative = inhibition": "1.13% (inactive)"},
      {"compound": "Cc1cc(O)ccc1Cl", "activity, negative = inhibition": "-1.07% (inactive)"},
      {"compound": "NC1=NC(=O)N2CC12", "note": "(configuration not stated)", "activity, negative = inhibition": "2.67% (inactive)"},
      {"compound": "C1CCC(NC2CCCCC2)CC1", "activity, negative = inhibition": "-1.06% (inactive)"},
      {"compound": "CCCN1CCC[C@H](c2cccc(O)c2)C1", "activity, negative = inhibition": "-7.06% (inactive)"},
      {"compound": "C[C@]12CCC(=O)C(O)=C1CC[C@@H]1[C@H]3CCC(=O)[C@@]3(C)CC[C@@H]12", "activity, negative = inhibition": "7.77% (inactive)"},
      {"compound": "CN1C2CCC1CC(OC(=O)c1cc(Cl)cc(Cl)c1)C2", "note": "(configuration not stated)", "activity, negative = inhibition": "-9.13% (inactive)"},
      {"compound": "C#CC1(O)CCC2C3CCC4=CC(=O)CCC4(C)C3CCC21C", "note": "(configuration not stated)", "activity, negative = inhibition": "3.85% (inactive)"},
      {"compound": "CC(=O)OCC1=C(C(=O)O)N2C(=O)[C@@H](N)[C@@H]2SC1", "activity, negative = inhibition": "-0.508% [at 12.8 µM] (inactive)"},
      {"compound": "O=[N+]([O-])c1ccc([As](=O)(O)O)cc1", "Potency": "9.53 µM (active)"},
      {"compound": "CC(C)NC(C)Cc1ccc(I)cc1", "note": "(configuration not stated)", "activity, negative = inhibition": "-21.5% (inactive)"},
      {"compound": "O=C(O)COc1ccccc1", "activity, negative = inhibition": "-0.0774% (inactive)"},
      {"compound": "C=CCN1CC[C@]23CCCCC2[C@H]1Cc1ccc(O)cc13", "note": "(some centres not stated)", "activity, negative = inhibition": "1.02% (inactive)"},
      {"compound": "O=C(O)C(Cl)Cl", "activity, negative = inhibition": "3.22% (inactive)"},
      {"compound": "CC(=O)[O][Hg][c]1ccccc1", "Potency": "13.5 µM (active)"},
      {"compound": "c1ccc(C2(c3ccccc3)CC2C2=NCCN2)cc1", "note": "(configuration not stated)", "activity, negative = inhibition": "-7.6% (inactive)"},
      {"compound": "CCCCc1ccc(C(=O)O)nc1", "activity, negative = inhibition": "0.177% (inactive)"},
      {"compound": "COC(=O)c1cncn1C(C)c1ccccc1", "note": "(configuration not stated)", "activity, negative = inhibition": "-3.39% (inactive)"},
      {"compound": "COC(=O)[C@@H](N)CCCN=C(N)N[N+](=O)[O-]", "activity, negative = inhibition": "1.27% (inactive)"},
      {"compound": "CC[N+]1(CCOC(=O)C(O)(c2ccccc2)c2ccccc2)CCCCC1", "activity, negative = inhibition": "-7.03% (inactive)"},
      {"compound": "Cc1ccc(Cl)c(O)c1", "activity, negative = inhibition": "-2.88% (inactive)"}
    ]}
  ]
}
